# Screening data deposited in PubChem by National Center for Advancing Translational Sciences (NCATS).
# Sampled rows, rich in hits. Any-hit rate of the full collection: about 7.9%.
# HCMV inh: qHTS Assay for inhibitors of the human cytomegalovirus (HCMV) | 4.5% of 410,000 active | activity change, negative = inhibition, % at 57.5 µM | HFF cells, HCMV-luciferase reporter, 72 h; active compounds read low; in the data active = activity change below about -60%; inconclusive = no clear call, values can overlap the other calls; inactive = above about -39%
#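 Screen run at 2 compound doses on HFFs infected with reporter HCMV, MOI 1 PFU/cell. Luciferase activity from cell lysates at 72 h post infection gave inhibition relative to buffer-only and Salinomycin wells.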
# HCV inhibitor: qHTS Assay for Inhibitors of Hepatitis C Virus (HCV) | Huh7.5.1 HCVcc-Cre infection, luciferase reporter, 44 h | Potency, µM (titrated, usually from 41.8 µM), for inactives: at the highest dose activity change, negative = inhibition, most hits filed as inhibitors | 3.4% of 340,000 active; active = well fitted inhibition curve with a large enough effect; inconclusive = small, poorly fitted or top-dose-only effect, or another doubt; inactive = no such curve, though single readings can be large or run the other way; also: potency is read from the fitted curve at half-maximal effect
#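 Cells (1,000/well) were plated 4 h before compound, then infected with HCVcc-Cre virus (~0.5 moi). After 44 h further culture, infection was read as luciferase luminescence following a 15 min substrate incubation at room temperature.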
# LASV entry inh: qHTS for Inhibitors of binding or entry into cells for Lassa Virus; Lassa virus pseudotype entry inhibition, cell reporter; Potency, µM (highest dose often 37.9 µM), for the others: top-dose activity change, negative = inhibition, usual class: inhibitors; 1.2% of 300,000 active; calls by dose curve; tested in HEK293 cells; also: potency is read from the fitted curve at half-maximal effect; nearly all actives have a fitted effect of over 50% in size
# FMDV inh: High Throughput Screening for Foot and Mouth Disease Virus Antivirals | FMDV antiviral cell-based qHTS | Potency, µM (series often up to 57.9 µM), for inactives: top-dose activity change, negative = inhibition, most hits filed as inhibitors | 1.2% of 410,000 active; calls by dose curve; tested in HEK293T cells; also: read-out not given here; potency is read from the fitted curve at half-maximal effect; nearly all actives have a fitted effect of over 45% in size
# MARV entry inh: qHTS for inhibitors of binding or entry into cells for Marburg Virus; 1.8% of 300,000 active; AID 540276, 2011; Potency, µM (series often up to 37.8 µM), without a hit: at the top dose activity change, negative = inhibition, most hits filed as inhibitors; Marburg virus pseudotyped entry inhibition, cell reporter; calls by dose curve; tested in HEK293 cells; also: potency is read from the fitted curve at half-maximal effect
# Numbers without * were called inactive; ? = inconclusive; · = no result shown; ! = a repeat was not active; [ ] = another dose, or the depositor's remark. % is scaled to controls: 0 for no effect and ±100 for the full control effect.
SMILES,HCMV inh,HCV inhibitor,LASV entry inh,FMDV inh,MARV entry inh
CN(CC(=O)Nc1cccc(F)c1)C(=O)c1ccccc1CCc1ccccc1,-33.1,?,?,4.8%,?
Cc1cc(S(=O)(=O)N2CCN(Cc3ccc4c(c3)OCO4)CC2)cc(C)c1N1CCCC1=O,-95.7*,10.9%,-8.8%,?,-18.0%
C/C(=N\NC(=O)COc1ccccc1-c1ccccc1)c1ccccn1,-97.5*,5.01µM*,5.62µM*,?,3.98µM*
Cc1cccc(Nc2nc(N)c([N+](=O)[O-])c(NCc3ccco3)n2)c1,16.1,?,1.5%,?,?
CCN(Cc1ccccc1)C(=O)COC(=O)c1cnc(C)cn1,-22.6,9.5%,·,-1.8%,·
COc1cccc(NC(=O)Cn2c(=O)n(CCC(=O)NCc3ccccc3OC)c(=O)c3ccccc32)c1,-9.7,·,?,-7.4%,13.2%[46.1 µM]
CC1CCc2[nH]c3ccc(C(=O)N(C)CC(=O)Nc4ccccc4C(F)(F)F)cc3c2C1 (stereo not given),-88.2*,-22.1%,?,-2.9%,?
O=C(NC12CC3CC(CC(C3)C1)C2)c1ccc(-c2cccc(Cl)c2)o1,-62.9*,?,-21.3%,28.5%,-24.6%
COc1ccc(-c2oc(NC(=O)c3ccc(C)cc3)c(C#N)c2-c2ccc(OC)cc2)cc1,8.8,-26.5%,-24.2%,2.3%,?
CCN1CCN(CCNC(=O)c2ccc3c(c2)N(Cc2cccc(Cl)c2)C(=O)c2ccccc2S3=O)CC1 (stereo not given),-72.8*,?,?,27.3%,?
CN1CCN(S(=O)(=O)c2cccc(C(=O)N(C)Cc3cccs3)c2)CC1,-13.7,0.6%,·,-2.8%,·
Cc1nnc(SCC(=O)Nc2sc3c(c2C(=O)c2ccccc2)CCCC3)s1,-62.0*,?,-11.3%,-9.3%,18.0%
COc1ccc(OC)c(NC(=O)CN(c2ccccc2OC)S(=O)(=O)c2ccc(C)cc2)c1,-100.1*,·,?,-23.5%,-22.9%[46.1 µM]
COC(=O)c1cc(NC(=O)c2ccc(-c3ccc(Cl)cc3Cl)o2)cc(C(=O)OC)c1,-7.3,·,-8.5%[46.1 µM],-22.3%,·
CCNc1nc2c(c(=O)n(C)c(=O)n2C)n1Cc1ccc(Cl)cc1,-65.6*,3.55µM*,·,0.0%,·
Fc1ccccc1CCNc1c2c(nc3ncnn13)CCCC2,-77.4*,?,-13.6%[46.1 µM],-24.9%,6.31µM*
O=C(NCc1ccccc1C(F)(F)F)c1cccc2c1C(=O)c1ccc(N3CCC(N4CCCCC4)CC3)cc1S2(=O)=O,-99.8*,·,·,-6.4%,·
Cc1cccn2c(=O)c3cc(C(=O)NCc4ccccc4)c(=N)n(CCOCCO)c3nc12,?,·,3.2%[46.1 µM],47.2%,4.0%[46.1 µM]
CC(=O)N1CC(C)Sc2ccc(S(=O)(=O)NC3CCCCC3)cc21 (stereo not given),?,?,·,-13.7%,·
O=C(NC1CCN(Cc2ccccc2)CC1)c1cn(-c2ccccc2)nc1-c1cccnc1,-25.3,-16.6%,-2.6%[46.1 µM],-18.6%,11.2µM*
CCNc1ccc(-c2nc(-c3ccccn3)no2)cc1[N+](=O)[O-],-106.2*,·,-1.4%[46.1 µM],0.0%,5.2%[46.1 µM]
Cc1ccc2[nH]c(C(F)(F)F)cc(=O)c2c1,-73.0*,9.4%,?,-19.1%,?
CCCCCCCCCC(=O)N/N=C(\C)c1cccnc1,11.1,16.0%,3.6%,-28.8%,11.8%[46.1 µM]
COc1ccc(N(CC(=O)NC(C)c2ccccc2)S(=O)(=O)c2c(C)nn(C)c2C)cc1 (stereo not given),1.0,·,21.4%[46.1 µM],-8.1%,?
COc1ccc(CNC(=O)CN(c2ccccc2OC)S(=O)(=O)c2ccc(C)cc2)cc1,-31.1,·,?,?,·
SMILES,HCMV inh,HCV inhibitor,LASV entry inh,FMDV inh,MARV entry inh
CCCC(CCC)=NNc1ccc(S(=O)(=O)Nc2ccccc2OC)cc1[N+](=O)[O-],-32.3,15.2%,?,-2.6%,?
CS(=O)(=O)c1cc([N+](=O)[O-])c(Sc2nc3ccccc3[nH]2)c([N+](=O)[O-])c1,23.0,?,19.6%,?,13µM*
O=C(Nc1ccc(Br)cc1)c1cccc(S(=O)(=O)N2CCc3ccccc32)c1,-61.2*,·,?,?,·
NC(=O)C1CN(C(=O)c2cccc(S(=O)(=O)N3CCc4ccccc43)c2)c2ccccc2O1 (stereo not given),-105.1*,-17.9%,·,-10.2%,·
COc1ccc(C(=O)Nc2ncc(C)s2)cc1S(=O)(=O)N1CCOCC1,-28.4,0.7%,·,-11.1%,·
COc1cc(-c2n[nH]c(=S)n2-c2cccc(C(F)(F)F)c2)cc(OC)c1OC,60.4,0.5%,1.7%,-18.6%,16.1%
COc1ccc(-c2noc(COc3cc(C)c(Br)c(C)c3)n2)cc1OC,5.9,·,5.4%[46.1 µM],-20.8%,-0.7%[46.1 µM]
O=C(c1ccccc1CCc1ccccc1)N1CCOCC1,-103.8*,-9.6%,23.8%,-4.5%,17.0%
CCCc1nc2ccc(Br)cc2c(=O)n1-c1ccc([N+](=O)[O-])c(C(F)(F)F)c1,-86.8*,?,?,?,?
COc1ccc(CNc2ncncc2-c2ccoc2)c(OC)c1,·,·,·,-24.6%,·
O=C(N/N=C1\C[C@@H](O)[C@@H](O)[C@@H]2[C@@H]3C(=O)N(C4CCCCC4)C(=O)[C@@H]3CC[C@@H]12)OCc1ccccc1,·,·,·,·,-13.2%[14.2 µM]
Cc1ccc(S(=O)(=O)c2nc(C)c3c(n2)CCC3)cc1,16.3,11.7%,1.2%,15.4%,1.3%
CC(C)C[C@@H](CNCC(=O)[C@H](C)NC(=O)c1[nH]cnc1C(=O)N[C@H](CN)CC(C)C)NC(=O)c1nc[nH]c1C(=O)N[C@@H](C)C(=O)O,-33.9,24.6%,·,-17.7%,·
COc1ccc(NC(=O)CC2SC(=O)NC2=O)cc1 (stereo not given),-66.8*,2.6%,1.6%,-8.9%,18.5%[46.1 µM]
CC(C)COc1ccc(CN=C(N)N=C(N)N)cc1Cl,-76.5*,?,·,?,·
Cc1ccc(-n2nc(CO)c(C(=O)NCC(c3ccccc3)c3ccccc3)n2)cc1,38.7,·,-1.6%[46.1 µM],-15.0%,-0.4%[46.1 µM]
